# In a collection of fitness landscapes (doi:10.1016/j.celrep.2020.107928):
# Over roughly 81,000 sequences, “one-hybrid fitness for binding NBS DNA” has its median near -0.1; the highest 2% begin near 0.36. The entries come from a sample that favours the highest values as a whole.
# B1: Caulobacter ParB omega fusion; a variant is named by its letters at X, in order, B8GW30 (parent)
# chain: MESVVVGEPGMSEGRRGLGRGLSALLGEVDAAPAQAPGEQLGGSREAPIEILQRNPDQPRRTFREEDLEDLSNSIREKGVLQPILVRPSPDTAGEYQIVAGERAWRAAQRAGLKTVPIMVRELDDLAVLEIGIIENVQRADLNVLEEALSYKVLMEKFERTQENIAQTIGKSXSHVANXMRLLXLPDEVQSYLVSGELTAXHARAIAAAADPVALAKQIIEGGLSVRETEALARKAPNLSAGKSKGGRPPRVKDTDTQALESDLSSVLGLDVSIDHRGSTGTLTITYATLEQLDDLCNRLTRGI
# Variants of: B1
# Assay: one-hybrid fitness for binding NBS DNA (the Noc-binding site; scaled: cognate 1, non-cognate 0); higher = stronger binding
# Conditions: with NBS DNA site
# In short: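 Values were rescaled so that cognate is 1 and non-cognate is 0. Each is a fitness, the log change in a variant's read ratio to wild type from Illumina reads of plasmids before and after selection, with three replicate libraries pooled and variants under 10 reads dropped. Selection of the Caulobacter ParB libraries, four specificity codons randomised, used E. coli USO with a HIS3 reporter, site 19 bp from the promoter, on M9-minus-histidine with 0.1 mM IPTG and 5 mM 3-AT for 48 hours at 37°C.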
row,Variant,one-hybrid fitness for binding NBS DNA
1,DMCG,≤ 0.2
2,LNDN,≤ 0.2
3,HIRY,≤ 0.2
4,MHFS,≤ 0.2
5,ATTP,≤ 0.2
6,ESGF,≤ 0.2
7,LAAR,≤ 0.2
8,SNHH,≤ 0.2
9,VFVQ,≤ 0.2
10,PNVF,≤ 0.2
11,NEKR,≤ 0.2
12,QQAM,≤ 0.2
13,QQFS,0.284
14,QQAS,0.435
15,VHVQ,≤ 0.2
16,TYPP,≤ 0.2
17,SRMD,≤ 0.2
18,YAHL,≤ 0.2
19,NRKT,0.213
20,DRKT,≤ 0.2
21,QRVT,0.69
22,QRKT,0.848
23,SAIP,≤ 0.2
24,QINI,≤ 0.2
25,TTYR,≤ 0.2

row,Variant,one-hybrid fitness for binding NBS DNA
1,TTVR,≤ 0.2
2,TTDR,≤ 0.2
3,TTKR,0.372
4,TTRR,0.378
5,TCKR,0.262
6,LKIL,≤ 0.2
7,PMKT,≤ 0.2
8,LRKL,≤ 0.2
9,DLDT,≤ 0.2
10,NAVF,≤ 0.2
11,TRTI,≤ 0.2
12,AVGC,≤ 0.2
13,RRKT,0.814
14,RCVT,0.319
15,RGKT,0.24
16,RRKW,0.351
17,RRVT,0.755
18,GGMT,≤ 0.2
19,TPSP,≤ 0.2
20,YMFT,≤ 0.2
21,DRVR,≤ 0.2
22,KLKR,0.319
23,KCVR,≤ 0.2
24,DRKR,0.238
25,KRVR,0.456

row,Variant,one-hybrid fitness for binding NBS DNA
1,KRKR,0.849
2,IHAG,≤ 0.2
3,CWRR,≤ 0.2
4,HRDS,≤ 0.2
5,RKNS,0.606
6,RKDD,≤ 0.2
7,RKND,≤ 0.2
8,RKDP,≤ 0.2
9,RKNN,≤ 0.2
10,RKDS,0.412
11,FIER,≤ 0.2
12,PSMI,≤ 0.2
13,EAIR,≤ 0.2
14,EAPH,≤ 0.2
15,EAPS,≤ 0.2
16,ECPR,≤ 0.2
17,EAPF,0.532
18,EAPR,0.408
19,HVLW,≤ 0.2
20,ITMG,≤ 0.2
21,VHNR,≤ 0.2
22,LWVP,≤ 0.2
23,VKGG,≤ 0.2
24,EIGT,≤ 0.2
25,RTYT,0.494

row,Variant,one-hybrid fitness for binding NBS DNA
1,RTQT,0.537
2,RTRT,0.704
3,RTPT,0.201
4,RTSP,≤ 0.2
5,RTST,0.565
6,RTQM,≤ 0.2
7,RTET,0.234
8,RTSH,0.207
9,RTQC,≤ 0.2
10,RTWT,0.356
11,RTIT,0.352
12,GGKA,≤ 0.2
13,AFLS,≤ 0.2
14,RKPM,≤ 0.2
15,QSHF,≤ 0.2
16,CTPF,≤ 0.2
17,PLPM,≤ 0.2
18,KIKM,≤ 0.2
19,HHNR,≤ 0.2
20,NSTM,≤ 0.2
21,RTGT,0.575
22,RTGG,≤ 0.2
23,RTGC,≤ 0.2
24,YFNT,≤ 0.2
25,RRSK,0.378

row,Variant,one-hybrid fitness for binding NBS DNA
1,RRRK,0.41
2,RRDK,≤ 0.2
3,RCSK,≤ 0.2
4,RSSK,≤ 0.2
5,RRYK,0.202
6,MRQS,≤ 0.2
7,MFRF,≤ 0.2
8,LRHC,≤ 0.2
9,KHAS,≤ 0.2
10,CVNW,≤ 0.2
11,REMW,≤ 0.2
12,TEPR,≤ 0.2
13,AEPR,0.408
14,IEYR,≤ 0.2
15,IEPS,≤ 0.2
16,IEPR,0.427
17,AEIR,≤ 0.2
18,LSRY,≤ 0.2
19,SFFN,≤ 0.2
20,EDND,≤ 0.2
21,AQKT,≤ 0.2
22,RCPR,≤ 0.2
23,RRPP,≤ 0.2
24,RCIR,0.294
25,RRID,≤ 0.2

row,Variant,one-hybrid fitness for binding NBS DNA
1,RRPR,0.605
2,RRIR,0.686
3,WWTF,≤ 0.2
4,WLEG,≤ 0.2
5,FKSG,≤ 0.2
6,IVTP,≤ 0.2
7,PVGL,≤ 0.2
8,RPMS,≤ 0.2
9,RTMS,0.452
10,RKMN,≤ 0.2
11,RCMS,0.412
12,RSMS,0.351
13,RHMD,≤ 0.2
14,RHMS,0.386
15,RTMH,≤ 0.2
16,RTMD,≤ 0.2
17,RKMS,0.586
18,RHMH,≤ 0.2
19,RKMD,≤ 0.2
20,WRRW,≤ 0.2
21,DIYS,≤ 0.2
22,HNSK,≤ 0.2
23,TLTK,≤ 0.2
24,QTNF,0.244
25,QTNS,0.629

row,Variant,one-hybrid fitness for binding NBS DNA
1,QTNH,0.495
2,QSNY,≤ 0.2
3,QTDQ,≤ 0.2
4,QTDY,≤ 0.2
5,QTNN,0.327
6,QTDH,0.335
7,QTDS,0.331
8,QCNQ,0.222
9,QTNQ,0.377
10,QTNY,0.431
11,HFFR,≤ 0.2
12,RCTP,≤ 0.2
13,EWRC,≤ 0.2
14,YVHE,≤ 0.2
15,VDSG,≤ 0.2
16,HSAM,≤ 0.2
17,VVYR,≤ 0.2
18,RMAS,0.405
19,RSAD,≤ 0.2
20,RPAW,≤ 0.2
21,RSAP,≤ 0.2
22,RCAW,0.431
23,RTAS,0.454
24,RMAH,≤ 0.2
25,RTAD,≤ 0.2

row,Variant,one-hybrid fitness for binding NBS DNA
1,RSAS,0.424
2,RTAP,≤ 0.2
3,RMAN,≤ 0.2
4,RSAW,≤ 0.2
5,SWHQ,≤ 0.2
6,IRHW,≤ 0.2
7,EMAM,≤ 0.2
8,DYQG,≤ 0.2
9,TGTL,≤ 0.2
10,WNAL,≤ 0.2
11,RHAN,≤ 0.2
12,RCAS,0.476
13,RLAS,0.383
14,RAAS,0.368
15,RAAD,≤ 0.2
16,RHAS,0.433
17,RLAP,≤ 0.2
18,RPAS,≤ 0.2
19,RLAH,≤ 0.2
20,RHAP,≤ 0.2
21,RAAH,≤ 0.2
22,RIAS,0.345
